Assay results as given in PubChem BioAssay (NCATS).
Several values for one entry are separate records, joined by “and”; a condition that tells them apart may be missing. Identical values can stand only once. Activity calls are given as the source filed them. The call rests on the fitted dose curve.
Potency means the concentration at half of the fitted maximal effect.

What follows are compounds tested against Glucocorticoid receptor (Homo sapiens) (UniProt P04150) (assay: GR-EFC Redistribution (AID 451)). Details: CHO-K1 GR-EFC translocation, beta-gal luminescence, 2 h.
Glucocorticoid receptor (Homo sapiens), sequence (P04150 whole entry, looked up): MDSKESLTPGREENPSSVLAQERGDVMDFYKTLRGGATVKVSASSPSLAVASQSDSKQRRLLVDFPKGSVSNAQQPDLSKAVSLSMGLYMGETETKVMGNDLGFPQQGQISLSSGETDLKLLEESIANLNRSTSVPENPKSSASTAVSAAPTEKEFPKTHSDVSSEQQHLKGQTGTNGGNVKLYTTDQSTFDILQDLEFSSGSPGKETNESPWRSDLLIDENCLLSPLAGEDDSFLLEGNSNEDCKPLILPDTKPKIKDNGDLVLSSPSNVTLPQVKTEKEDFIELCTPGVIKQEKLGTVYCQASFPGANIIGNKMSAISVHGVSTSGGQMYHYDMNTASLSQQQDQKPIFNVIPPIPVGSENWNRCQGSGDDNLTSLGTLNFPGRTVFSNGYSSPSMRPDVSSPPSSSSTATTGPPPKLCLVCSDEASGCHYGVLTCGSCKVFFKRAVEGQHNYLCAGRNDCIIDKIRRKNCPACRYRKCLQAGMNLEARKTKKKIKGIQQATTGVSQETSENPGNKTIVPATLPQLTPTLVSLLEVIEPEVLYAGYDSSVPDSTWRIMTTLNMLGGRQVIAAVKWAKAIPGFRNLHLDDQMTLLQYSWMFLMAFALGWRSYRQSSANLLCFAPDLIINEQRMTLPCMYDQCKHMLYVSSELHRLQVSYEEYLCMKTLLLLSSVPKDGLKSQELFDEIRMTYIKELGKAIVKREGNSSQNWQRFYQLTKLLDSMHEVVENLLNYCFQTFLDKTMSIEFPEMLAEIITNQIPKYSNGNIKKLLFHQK
From the text: NIH Molecular Libraries Screening Centers Network [MLSCN]
NIH Chemical Genomics Center [NCGC]
The glucocorticoid receptor (GR) is a cytoplasmic receptor that belongs to the nuclear receptor family of ligand-dependent transcription factors. Upon glucocorticoid binding to its receptor, the glucocorticoid-GR complex translocates into the nucleus, where it binds as a dimer to specific DNA sequences (glucocorticoid response elements), enhancing or suppressing transcription of a wide variety of glucocorticoid-responsive genes. In addition to their important roles in normal physiology and metabolism, glucocorticoids are administered exogenously as treatments for a wide variety of allergic, autoimmune, and neoplastic conditions. Identification of compounds that modulate aspects of GR signalling would be useful in dissecting glucocorticoid response pathways as well as developing GR modulators with more targeted clinical effects.
Traditionally, GR modulators have been identified using receptor binding or direct transactivation assays. However, assays for glucocorticoid-dependent nuclear translocation can also be used to screen for compounds affecting GR signaling.
Immunocytochemical staining has been used to assay for GR translocation, but is not suitable for high throughout screening due to the multiple reagent addition and wash steps required. Recently, a novel cell-based GR assay in Enzyme Fragment Complementation (EFC) format was developed by DiscoveRx (Fremont, CA). The assay uses EFC of b-galactosidase (b-gal) as an indicator of GR-translocation in engineered CHO-K1 biosensor cells. The enzyme acceptor (EA) fragment of b-gal resides in the nucleus , as designed through the use of a proprietary set of sequence additions and modifications. The small peptide enzyme donor (ED) fragment of b-gal is fused directly to the C-terminus of GR, and is localized in the cytoplasm is the absence of receptor signaling. Upon binding to a GR ligand, the complex translocates to the nucleus, where intact enzyme activity is restored by complementation and b-gal activity is detected. We optimized this GR-EFC assay in homogenous 1536-well plate assay format for high throughput screening.
NCGC Assay Protocol Summary:
CHO-K1 cells stably expressing NLS-enzyme acceptor fragment (EA) of b-gal and GR-enzyme donor (ED) fragment of b-gal were maintained in F12 medium (Invitrogen, Carlsbad, CA) at 37 Celsius degrees under a humidified atmosphere containing 5% CO2 and 95% air. The medium contained 10% FBS, 2 mM L-glutamine, 50 U/ml penicillin 50 ug/ml streptomycin, and 250 ug/ml hygromycin and 500 ug/ml G418 (Invitrogen).
GR-translocation was measured beta-gal enzyme activity using the PathHunter Detection Kit containing cell membrane permeablizing reagent and beta-gal substrate (DiscoveRx, Fremont, CA). All compounds were screened as titrations from 0.6 nM to 46 uM final concentration. The assay was performed in 1536-well format as follows:
5 uL cell suspension (1,000 cells)/well
Incubation at 37 Celsius degrees for two hours
1.25 uL 1X detection buffer from the kit supplied by DiscoveRx
Incubation at room temperature for one hour
Read plate in luminescence mode in ViewLux plate reader (PerkinElmer)
Keywords: NIH Roadmap, MLSCN, MLI, MLSMR, GR-EFC, GREFC, qHTS, NCGC
For O=C1NCN(c2ccccc2)C12CCN(CCCOc1ccc(F)cc1)CC2, the Potency was > 46 µM (inactive).
With NC(=O)CN1CCCC1=O the Potency was > 46 µM (inactive) and > 20.6 µM (inactive).
For Oc1ccc2[nH]cc(CCCCN3CC=C(c4ccccc4)CC3)c2c1, the Potency was > 46 µM (inactive).
In the case of CCCCCCCCC(=O)NCc1ccc(O)c(OC)c1, the Potency is reported as > 46 µM (inactive).
O=C(CCCN1CCC(n2c(=O)[nH]c3ccccc32)CC1)c1ccc(F)cc1 was tested, and the Potency was > 20.6 µM (inactive).
In the case of CCC(=O)O[C@H]1CC[C@H]2[C@@H]3CCC4=CC(=O)CC[C@]4(C)[C@H]3CC[C@]12C, the Potency is reported as > 20.6 µM (inactive).
O=C(O)c1nn(Cc2ccc(Cl)cc2Cl)c2ccccc12 was tested, and the Potency was > 46 µM (inactive).
COc1ccc(CN2CCNCC2)c(OC)c1OC was tested, and the Potency was > 20.6 µM (inactive).
In the case of c1ccc2nc(N3CCNCC3)ccc2c1, the Potency is reported as > 46 µM (inactive) and > 20.6 µM (inactive).
In the case of COc1ccc(C(=O)N2CCCC2=O)cc1, the Potency is reported as > 46 µM (inactive).
In the case of CN1[C@@H]2CC[C@H]1CC(OC(=O)c1cc(Cl)cc(Cl)c1)C2 (some centres undefined), the Potency is reported as > 46 µM (inactive).
CC(C)[N+](C)(CCC(C(N)=O)(c1ccccc1)c1ccccc1)C(C)C was tested, and the Potency was > 20.6 µM (inactive).
For OC(c1ccccc1)(c1ccccc1)C1CCNCC1, the Potency was > 20.6 µM (inactive).
In the case of COC(=O)C1=CCCN(C)C1, the Potency is reported as > 46 µM (inactive) and > 20.6 µM (inactive).
